Measurements from PubChem BioAssay (NCATS).
Values joined by “and” are separate entries in the source; they are usually repeats but may differ in a detail not shown here. Equal values may be shown once. Inconclusive results are not listed. Active and inactive are the calls of the source. Unless noted, calls come from the whole dose curve; as a rule, active = well fitted curve in the direction sought with a large enough effect; inconclusive = small, poorly fitted or top-dose-only effect, or another doubt; inactive = no such curve, though single readings can be large; an effect the other way counts as inactive or inconclusive.

How the values were obtained:
[1] = AP1 Signaling Pathway (AID 357; active = well fitted curve in either direction with a large enough effect, not every such curve was filed as active; note: % is set by controls: 0 for no effect and ±100 for the full control effect); conditions: ME-180 AP-1-bla reporter, EGF-induced, beta-lactamase ratio, 5 h; at 7.69 µM (top of the series) unless noted
Outline: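 ME-180 cells with beta-lactamase reporter under AP-1 response element, stimulated with EC50 EGF; compounds tested in titration series, 5 h at 37 °C. CCF4 substrate added 2.5 h at room temperature; 460/530 nm emission ratio gave %activity and AC50.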

[2] = molecular target: Cytochrome P450 1A2 (Homo sapiens) (UniProt P05177); assay: p450-cyp1a2 (AID 410; calls by dose curve;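 note: -100% = full effect of reference inhibitor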)
Outline: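 20nM CYP1A2, 100uM Luciferin-ME (=Km), 100mM KPO4; cpd 10 min RT; +NADPH regen, 60 min RT; stop/detect 20 min; luminescence. Normalized to furafylline 57 uM = full inhibition.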

[3] = NFAT Signaling Pathway (AID 444; active = well fitted curve in either direction with a large enough effect, not every such curve was filed as active;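 note: carbachol stimulus at about its EC50 of 1 µM final; % is set by controls: 0 for no effect and ±100 for the full control effect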); conditions: Jurkat NFAT-bla M1, carbachol, beta-lactamase ratio, 5 h; at 7.69 µM (top of the series) unless noted
Outline: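 Read-out: CCF4 FRET ratio (460 nm/530 nm) after 1 h RT dye loading, used for %activity and AC50 from titration series. Cells: Jurkat NFAT-β-lactamase/M1 line, treated with compound plus 1 uM carbachol for 5 h, 37 °C.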

[4] = Stat Signaling Pathway (AID 446; active = well fitted curve in either direction with a large enough effect, not every such curve was filed as active;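 note: ME-180 cervical cancer cells given 40 pM IL-6 alongside compound; SIE-controlled beta-lactamase reporter measured as 460/530 nm FRET emission ratio; % is set by controls: 0 for no effect and ±100 for the full control effect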); conditions: ME-180 (cervical carcinoma) SIE beta-lactamase reporter, IL-6 stimulated, 5 h
Outline: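 Normalization used AC90 stimulation (300 pM IL-6) and AC90 inhibition (125 nM pan-JAK inhibitor at 40 pM IL-6). The underlying signal is SIE-driven beta-lactamase in ME-180 cells after 5 h IL-6 exposure with compound.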

[5] = molecular target: Glucocorticoid receptor (Homo sapiens) (UniProt P04150); assay: GR-GFP Redistribution (AID 450;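 active = compounds whose dose series gives a full or clear partial fitted curve of increased nuclear translocation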; note: potency is the fitted concentration of half-maximal effect); conditions: U2OS GR-GFP nuclear translocation, laser cytometry, 2 h
[6] = molecular target: Glucocorticoid receptor (Homo sapiens) (UniProt P04150); assay: GR-EFC Redistribution (AID 451; calls by dose curve; note: potency is the fitted concentration of half-maximal effect); conditions: CHO-K1 GR-EFC translocation, beta-gal luminescence, 2 h
Outline: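 Translocation of GR-ED fusion to nuclear EA restores b-gal, read by luminescence after 1 h room-temperature detection. Engineered CHO-K1 biosensor cells, 1,000/well, exposed 2 h at 37 C to titrations up to 46 uM final.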

[7] = molecular target: Mitogen-activated protein kinase 10 (Mus musculus) (UniProt Q61831); assay: JNK3 AlphaScreen Assay (AID 530; active = well fitted curve in either direction with a large enough effect, not every such curve was filed as active;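 note: kinase came from lysate of stimulated human HepG2 cells; signal reports phosphorylation of biotinylated GST-cJun 1-79 at Ser73 with 10 µM ATP; % is set by controls: 0 for no effect and ±100 for the full control effect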)
Outline: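 Kinase buffer: 20 mM Tris-HCl pH 7.6, 10 mM MgCl2, 1 mM DTT, 0.1 mM Na3VO4, 0.01% Tween-20; ATP 10 uM. Substrate biotin-GST-cJun(1-79), enzyme from activated HepG2 lysates. Detection by Ser73 phospho-antibody AlphaScreen.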

[8] = molecular target: 3',5'-cyclic-AMP phosphodiesterase 4B (Homo sapiens) (UniProt Q07343); assay: qHTS Assay for Inhibitors of PDE-IV (AID 607; active = well fitted activation curve with a large enough effect in the main read-out, with a control signal flat, not every such curve was filed as active; note: % of control where 0% means no effect)
Outline: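 HEK293 ACTOne cells with CNG channel (1000/well), endogenous PDE4; membrane potential dye, compounds up to 22.9 uM final. Fluorescence Ex 535/Em 590; RO 20-1724 (100 uM final) as reference.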

[9] = qHTS Assay for Lipid Storage Modulators (AID 1519; calls by dose curve); conditions: Drosophila S3 cells, BODIPY lipid droplet/cell ratio, laser cytometry, cells loaded with oleic acid
Outline: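 Cells seeded at 5,000 per well were treated with compounds over a concentration series and loaded with oleic acid (400 uM, as added). Lipid droplet fluorescence (488 nm excitation, 500-530 nm channel) was read by laser-scanning cytometry and normalized to 20 uM Triacsin C.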

[10] = molecular target: ATP-dependent 6-phosphofructokinase (Trypanosoma brucei brucei) (UniProt O15648); assay: qHTS Assay to Find Inhibitors of T. brucei phosphofructokinase: hit validation (AID 492961)
Outline: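 Measures ADP output of PFK (1.25 nM) at 0.1 mM ATP, 0.5 mM F6P, pH 8.0 TEA buffer with 5 mM MgCl2. No-enzyme wells define full inhibition; uninhibited enzyme wells define zero.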

[11] = molecular target: Ubiquitin carboxyl-terminal hydrolase 1 (Homo sapiens) (UniProt O94782); assay: Inhibitors of USP1/UAF1: Pilot qHTS (AID 504865);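 note: rhodamine fluorescence freed from ubiquitin-rhodamine substrate followed over time; top concentration of the series differs between compounds; % is set by controls: 0 for no effect and ±100 for the full control effect; nearly all actives have a fitted effect of over 35% in size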
Outline: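 Deubiquitinase activity followed as kinetic rhodamine fluorescence release from 150 nM Ub-Rho. 1 nM USP1/UAF1 with compound, after 15 min room-temperature preincubation, in HEPES pH 7.8 buffer containing TCEP, EDTA, BSA and Tween-20.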

[12] = qHTS profiling for inhibitors of Plasmodium falciparum proliferation (AID 504749);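 note: 0% = DMSO vehicle and full inhibition = artemisinin control; nearly all actives have a fitted effect of over 60% in size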; conditions: P. falciparum in erythrocytes, SYBR Green DNA, 72 h
Outline: (§1)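 In a 72 h erythrocytic culture (37 C, humidified, 5% CO2) at 2.5% hematocrit and 0.3% starting parasitemia, compounds were tested; SYBR Green I in detergent lysis buffer stained parasite DNA overnight.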

AS120 = assay: as above; conditions: P. falciparum in erythrocytes, SYBR Green DNA, 72 h; series mostly up to 28.7 µM
Outline: as §1

CP238 = assay: as above; conditions: P. falciparum in erythrocytes, SYBR Green DNA, 72 h; series mostly up to 12.8 µM
Outline: as §1

CP250 = assay: as above; conditions: P. falciparum in erythrocytes, SYBR Green DNA, 72 h; series mostly up to 12.8 µM
Outline: as §1

CP262 = assay: as above; conditions: P. falciparum in erythrocytes, SYBR Green DNA, 72 h; series mostly up to 12.8 µM
Outline: as §1

CP265 = assay: as above; conditions: P. falciparum in erythrocytes, SYBR Green DNA, 72 h; series mostly up to 12.8 µM
Outline: as §1

FAB9 = assay: as above; conditions: P. falciparum in erythrocytes, SYBR Green DNA, 72 h; series mostly up to 12.8 µM
Outline: as §1

JCK = assay: as above; conditions: P. falciparum in erythrocytes, SYBR Green DNA, 72 h; series mostly up to 12.8 µM
Outline: as §1

PC49 = assay: as above; conditions: P. falciparum in erythrocytes, SYBR Green DNA, 72 h; series mostly up to 12.8 µM
Outline: as §1

[13] = at 7.69 µM (top of the series) unless noted
[14] = measured here: cell count channel max response
[15] = measured here: lipid channel max response
[16] = at 12.8 µM (top of the series), parasite line A
[17] = at 12.8 µM (top of the series), parasite line B

ATP-dependent 6-phosphofructokinase (Trypanosoma brucei brucei), sequence (O15648 whole entry, looked up): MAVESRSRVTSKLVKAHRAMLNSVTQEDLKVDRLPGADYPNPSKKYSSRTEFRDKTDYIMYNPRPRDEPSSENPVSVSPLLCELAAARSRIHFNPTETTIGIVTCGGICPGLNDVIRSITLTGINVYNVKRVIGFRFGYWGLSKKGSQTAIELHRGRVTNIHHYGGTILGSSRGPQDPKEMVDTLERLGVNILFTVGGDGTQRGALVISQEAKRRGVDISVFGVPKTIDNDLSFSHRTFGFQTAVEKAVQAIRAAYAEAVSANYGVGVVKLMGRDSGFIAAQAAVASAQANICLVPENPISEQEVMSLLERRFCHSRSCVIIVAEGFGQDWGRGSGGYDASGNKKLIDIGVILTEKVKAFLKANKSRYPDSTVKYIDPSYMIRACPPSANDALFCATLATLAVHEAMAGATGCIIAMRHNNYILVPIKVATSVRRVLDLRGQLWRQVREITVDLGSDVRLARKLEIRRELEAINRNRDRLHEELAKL
Cytochrome P450 1A2 (Homo sapiens), sequence (P05177 whole entry, looked up): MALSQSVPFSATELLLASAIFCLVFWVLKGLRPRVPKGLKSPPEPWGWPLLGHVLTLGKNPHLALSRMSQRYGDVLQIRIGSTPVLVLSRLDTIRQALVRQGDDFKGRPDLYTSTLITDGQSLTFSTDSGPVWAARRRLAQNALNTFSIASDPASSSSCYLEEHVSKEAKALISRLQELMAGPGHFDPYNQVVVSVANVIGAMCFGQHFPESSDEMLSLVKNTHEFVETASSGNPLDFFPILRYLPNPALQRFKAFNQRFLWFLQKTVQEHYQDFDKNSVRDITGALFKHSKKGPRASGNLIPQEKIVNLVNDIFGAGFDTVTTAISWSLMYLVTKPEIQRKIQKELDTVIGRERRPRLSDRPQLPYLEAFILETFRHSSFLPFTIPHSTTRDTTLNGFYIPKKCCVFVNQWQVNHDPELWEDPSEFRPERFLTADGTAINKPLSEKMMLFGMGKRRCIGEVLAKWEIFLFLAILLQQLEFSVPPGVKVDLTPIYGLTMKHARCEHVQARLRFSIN
3',5'-cyclic-AMP phosphodiesterase 4B (Homo sapiens), sequence (Q07343 whole entry, looked up): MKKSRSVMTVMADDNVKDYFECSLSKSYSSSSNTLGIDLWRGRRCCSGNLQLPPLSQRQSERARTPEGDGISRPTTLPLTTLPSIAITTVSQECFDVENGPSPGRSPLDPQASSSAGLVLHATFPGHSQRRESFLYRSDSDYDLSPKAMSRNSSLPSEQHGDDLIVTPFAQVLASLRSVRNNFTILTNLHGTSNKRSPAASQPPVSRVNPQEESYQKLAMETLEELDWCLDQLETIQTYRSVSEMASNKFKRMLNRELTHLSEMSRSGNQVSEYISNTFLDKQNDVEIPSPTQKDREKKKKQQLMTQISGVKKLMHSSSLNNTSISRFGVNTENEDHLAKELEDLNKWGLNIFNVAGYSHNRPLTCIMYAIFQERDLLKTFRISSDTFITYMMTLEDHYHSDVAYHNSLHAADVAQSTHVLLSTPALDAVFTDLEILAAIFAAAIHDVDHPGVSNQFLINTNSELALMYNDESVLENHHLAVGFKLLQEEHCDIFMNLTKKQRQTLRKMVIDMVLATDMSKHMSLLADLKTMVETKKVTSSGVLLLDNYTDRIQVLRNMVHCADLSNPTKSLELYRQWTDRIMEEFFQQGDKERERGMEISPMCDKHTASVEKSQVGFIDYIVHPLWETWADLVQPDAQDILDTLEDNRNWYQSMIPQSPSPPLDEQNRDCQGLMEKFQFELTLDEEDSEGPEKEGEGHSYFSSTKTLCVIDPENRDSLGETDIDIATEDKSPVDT
Glucocorticoid receptor (Homo sapiens), sequence (P04150 whole entry, looked up, the tested form may be a part): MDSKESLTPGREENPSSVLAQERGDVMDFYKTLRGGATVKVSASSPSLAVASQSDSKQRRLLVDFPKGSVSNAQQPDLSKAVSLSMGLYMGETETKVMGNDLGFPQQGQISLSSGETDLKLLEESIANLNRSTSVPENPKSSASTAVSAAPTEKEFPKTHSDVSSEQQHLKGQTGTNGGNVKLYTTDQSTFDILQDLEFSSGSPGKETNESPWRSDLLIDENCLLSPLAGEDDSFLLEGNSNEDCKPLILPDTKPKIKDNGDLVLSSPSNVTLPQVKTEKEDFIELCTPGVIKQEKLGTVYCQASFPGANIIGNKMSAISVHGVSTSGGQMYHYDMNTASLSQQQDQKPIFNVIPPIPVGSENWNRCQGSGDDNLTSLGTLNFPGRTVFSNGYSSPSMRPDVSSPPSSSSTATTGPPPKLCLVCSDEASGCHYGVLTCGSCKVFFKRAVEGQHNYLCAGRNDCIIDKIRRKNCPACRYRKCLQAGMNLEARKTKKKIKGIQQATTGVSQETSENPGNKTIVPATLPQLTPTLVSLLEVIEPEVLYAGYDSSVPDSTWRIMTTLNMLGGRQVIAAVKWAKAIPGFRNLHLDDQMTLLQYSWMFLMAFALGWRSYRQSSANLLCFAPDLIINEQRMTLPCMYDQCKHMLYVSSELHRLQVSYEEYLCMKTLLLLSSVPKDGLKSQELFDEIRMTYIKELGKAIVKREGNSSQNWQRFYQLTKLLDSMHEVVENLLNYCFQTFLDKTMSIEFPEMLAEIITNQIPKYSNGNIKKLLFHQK
Ubiquitin carboxyl-terminal hydrolase 1 (Homo sapiens), sequence (O94782 whole entry, looked up): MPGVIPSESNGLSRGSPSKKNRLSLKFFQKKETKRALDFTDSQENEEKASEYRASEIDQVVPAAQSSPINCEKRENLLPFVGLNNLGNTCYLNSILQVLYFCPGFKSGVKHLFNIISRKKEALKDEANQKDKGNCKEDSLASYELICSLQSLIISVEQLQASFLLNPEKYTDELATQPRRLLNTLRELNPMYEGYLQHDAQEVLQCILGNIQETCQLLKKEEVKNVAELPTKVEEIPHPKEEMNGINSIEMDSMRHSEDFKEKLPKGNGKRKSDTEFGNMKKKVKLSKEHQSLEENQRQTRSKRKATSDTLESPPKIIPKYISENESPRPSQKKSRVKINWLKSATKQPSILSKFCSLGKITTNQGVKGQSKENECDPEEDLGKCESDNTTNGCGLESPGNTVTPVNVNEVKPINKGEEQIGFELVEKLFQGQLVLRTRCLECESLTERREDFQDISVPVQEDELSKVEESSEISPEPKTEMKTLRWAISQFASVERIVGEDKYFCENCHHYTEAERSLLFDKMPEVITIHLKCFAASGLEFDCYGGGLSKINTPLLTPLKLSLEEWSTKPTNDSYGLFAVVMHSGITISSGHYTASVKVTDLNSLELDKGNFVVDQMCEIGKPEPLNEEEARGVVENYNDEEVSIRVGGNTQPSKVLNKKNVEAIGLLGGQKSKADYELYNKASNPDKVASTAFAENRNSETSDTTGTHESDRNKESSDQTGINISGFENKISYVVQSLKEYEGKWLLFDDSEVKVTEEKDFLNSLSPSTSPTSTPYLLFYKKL

SMILES: C[N+]1(C)CCC[C@@H](OC(=O)C(O)(c2ccccc2)c2ccccc2)C1
- activity change, negative = inhibition [1]: 3.62% [at 17.2 µM] (inactive)
- Potency [2]: inactive
- activity change, negative = inhibition [3]: -62.4% [at 17.2 µM] (active)
- activity, negative = inhibition [4, 13]: 11.2% [at 17.2 µM] (inactive)
- Potency [5]: > 20.6 µM (inactive)
- Potency [6]: > 20.6 µM (inactive)
- Potency [7]: inactive
- Potency [8]: inactive
- activity change, negative = inhibition ([9]; at 25.7 µM (top of the series)): -3.46% (inactive)
- max response [9, 14]: -12.3%
- max response [9, 15]: -16.2%
- outcome [10]: inactive
- Potency [11]: inactive
- activity, negative = inhibition [12, 16]: 9.41% (inactive)
- activity, negative = inhibition [12, 17]: 6.69% (inactive)
- Potency (AS120): inactive
- Potency (CP238): inactive
- Potency (CP250): inactive
- Potency (CP262): inactive
- Potency (CP265): inactive
- Potency (FAB9): inactive
- Potency (JCK): inactive
- Potency (PC49): inactive

SMILES: CN[C@@H](CC(C)C)C(=O)N[C@@H]1C(=O)N[C@H](CC(N)=O)C(=O)N[C@@H]2C(=O)N[C@H]3C(=O)N[C@H](C(=O)N[C@H](C(=O)O)c4cc(O)cc(O)c4-c4cc3ccc4O)[C@H](O)c3ccc(c(Cl)c3)Oc3cc2cc(c3O[C@H]2O[C@@H](CO)[C@@H](O)[C@@H](O)[C@@H]2O[C@@H]2C[C@](C)(N)[C@H](O)[C@H](C)O2)Oc2ccc(cc2Cl)[C@@H]1O
- activity change, negative = inhibition [1]: 4.27% [at 17.2 µM] (inactive)
- activity change, negative = inhibition [3]: -5.38% [at 17.2 µM] (inactive)
- activity, negative = inhibition [4, 13]: 7.22% [at 17.2 µM] (inactive)
- Potency [5]: > 20.6 µM (inactive)
- Potency [6]: > 20.6 µM (inactive)
- Potency [7]: inactive
- Potency [8]: inactive
- activity change, negative = inhibition ([9]; at 25.7 µM (top of the series)): -2.11% (inactive)
- max response [9, 14]: 5.45%
- max response [9, 15]: 3.37%
- outcome [10]: inactive
- activity, negative = inhibition ([12]; at 28.7 µM (top of the series), parasite line A): 3.64% (inactive)
- activity, negative = inhibition ([12]; at 28.7 µM (top of the series), parasite line B): 4.98% (inactive)
- Potency (AS120): inactive
- Potency (CP238): inactive
- Potency (CP250): inactive
- Potency (CP262): inactive
- Potency (CP265): inactive
- Potency (FAB9): inactive
- Potency (JCK): inactive
- Potency (PC49): inactive

SMILES: CCN1CCC[C@@H]1CNC(=O)c1cc(S(N)(=O)=O)ccc1OC
- activity change, negative = inhibition [1]: 5.34% [at 38 µM] (inactive) and 0.665% [at 38 µM] (inactive)
- Potency [2]: inactive
- activity change, negative = inhibition [3]: -3.07% [at 38 µM] (inactive) and -10.9% [at 38 µM] (inactive)
- activity, negative = inhibition [4, 13]: 26.6% [at 38 µM] (inactive)
- Potency [5]: > 46 µM (inactive)
- Potency [6]: > 46 µM (inactive)
- Potency [7]: inactive
- Potency [8]: inactive
- activity change, negative = inhibition ([9]; at 57.5 µM (top of the series)): 3.26% (inactive)
- max response [9, 14]: -12.9%
- max response [9, 15]: -11.7%

SMILES: COC(=O)C1OC(=O)C2OC23[C@]2(C)C(O)CC4C(C)(C)C(OC(C)=O)CC(OC(C)=O)[C@@]4(C)C2CC[C@@]13C (some centres undefined)
- activity change, negative = inhibition ([9]; at 57.5 µM (top of the series)): -1.67% (inactive) and 3.12% (inactive)
- max response [9, 14]: 17.5% and 7.5%
- max response [9, 15]: 17.7% and 13.2%
- Potency [11]: inactive

SMILES: CC(=O)O[C@@H](C)C[N+](C)(C)C
- Potency [2]: inactive
- activity, negative = inhibition ([4]; at 17.2 µM (top of the series)): -1.77% (inactive)
- activity, negative = inhibition ([4]; at 38 µM (top of the series)): 30.8% (inactive)
- Potency [5]: > 46 µM (inactive) and > 20.6 µM (inactive)
- Potency [6]: > 46 µM (inactive) and > 20.6 µM (inactive)
- Potency [7]: inactive
- activity change, negative = inhibition ([9]; at 25.7 µM (top of the series)): -1.12% (inactive)
- max response [9, 14]: -2.61%
- max response [9, 15]: -4.64%
- outcome [10]: inactive
- Potency [11]: inactive
- activity, negative = inhibition [12, 16]: 0.161% (inactive)
- activity, negative = inhibition [12, 17]: 7.9% (inactive)
- Potency (AS120): inactive
- Potency (CP238): inactive
- Potency (CP250): inactive
- Potency (CP262): inactive
- Potency (CP265): inactive
- Potency (FAB9): inactive
- Potency (JCK): inactive
- Potency (PC49): inactive

SMILES: CN(C)CCOC(c1ccccc1)c1ccccc1 (tested in a mixture with another compound)
- activity change, negative = inhibition [1]: 27.4% [at 17.2 µM] (inactive) and 19.6% [at 17.2 µM] (inactive)
- activity change, negative = inhibition [3]: -93.6% [at 17.2 µM] (active)
- activity, negative = inhibition [4, 13]: 7.8% [at 17.2 µM] (inactive) and 0.334% [at 17.2 µM] (inactive)
- Potency [7]: inactive
- Potency [8]: inactive
- activity change, negative = inhibition ([9]; at 25.7 µM (top of the series)): -3.15% (inactive)
- max response [9, 14]: -0.682%
- max response [9, 15]: -4.36%

SMILES: CC(=O)Oc1c(C)c(C)c2c(c1C)CCC(C)(CCCC(C)CCCC(C)CCCC(C)C)O2 (centres undefined)
- activity change, negative = inhibition ([9]; at 57.5 µM (top of the series)): 7.46% (inactive) and -0.674% (inactive)
- max response [9, 14]: 1.52% and -6.76%
- max response [9, 15]: 12.6% and -6.49%
- Potency [11]: inactive

SMILES: Nc1ncnc2c1ncn2C1OC(CO)C(O)C1O (centres undefined)
- activity change, negative = inhibition ([9]; at 57.5 µM (top of the series)): 9.6% (inactive) and 14.7% (inactive)
- max response [9, 14]: 19.8% and 38.9%
- max response [9, 15]: 31.9% and 67.8%

SMILES: CC(=O)Oc1cc(OC(C)=O)c2c(c1)OC(c1ccc(OC(C)=O)c(OC(C)=O)c1)C(OC(C)=O)C2 (centres undefined)
- activity change, negative = inhibition ([9]; at 57.5 µM (top of the series)): 6.42% (inactive) and -10.2% (inactive)
- max response [9, 14]: 0.329% and -6.77%
- max response [9, 15]: 6.69% and -15%
- Potency [11]: inactive
